Measured values taken from PubChem BioAssay AID624405 (Broad Institute, 2012).
Among all 1,900 compounds or so, about 250 (13%) were called active. Roughly 4% stayed inconclusive and do not appear here. The list is a sample of the results. Results with a measured potency or affinity are listed apart. A number with no mark means an inactive call.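 The calls were made as follows: active = fitted curve reaches 40% rescue activity at or below the top valid dose, in every test run; inconclusive = test runs disagree, some active and some inactive; inactive = every run misses the threshold or moves the wrong way.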

Experiment: rescue of simvastatin-induced ATP loss – cell-based, C2C12 myotubes, ATP luminescence, cherry pick, dose response (AID 624405);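 also: myotubes are challenged with simvastatin at 10 µM to lower ATP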
Conditions: 48 h, scaled: DMSO wells 0, geranylgeraniol wells 100; series mostly up to 19.5 µM; rescue activity (ATP increase): at the top concentration

SMILES	rescue activity (ATP increase)
C[C@@H]1CN([C@H](C)CO)C(=O)Cc2cc(NC(=O)Cc3cn(C)c4ccccc34)ccc2O[C@H]1CN(C)Cc1ccc(C(F)(F)F)cc1	-17.1%
COc1cc2c3c(c1)C1(C(=O)N3C(C)(C)C=C2C)C(C#N)=C(N)Oc2cc(C)oc(=O)c21 (configuration not stated)	16%
COc1ccc(CCN2C(=O)C3C(C2=O)C2C=CC3C23CC3)cc1OC (configuration not stated)	-29.4%
C[C@@H]1CCCCO[C@@H](CN(C)Cc2ccc(Cl)c(Cl)c2)[C@@H](C)CN([C@H](C)CO)C(=O)c2cc(NC(=O)Cc3ccccc3)ccc2O1	18% [at 21 µM]
Cc1ccc(CSCC(=O)Nc2ccc3c(c2)OCO3)cc1	-21.8%
COc1ccc(-n2c(SCC(=O)Nc3ccc4c(c3)OCO4)nc3ccccc3c2=O)cc1	45.4%
C[C@@H]1CN([C@H](C)CO)C(=O)c2cccc(NC(=O)Nc3ccc(F)cc3)c2O[C@H]1CN(C)Cc1ccccc1	1.81%
O=C(NC1CCCC1)C(c1ccsc1)N(Cc1ccco1)C(=O)Cc1cccs1 (configuration not stated)	7.96%
Cc1ccc(C(C(=O)NC2CCCC2)N(Cc2cccs2)C(=O)CNC(=O)c2cccs2)o1 (configuration not stated)	3.04%
Cc1ccc(S(=O)(=O)N(C)C[C@@H]2Oc3ncc(C#Cc4cccc(F)c4)cc3C(=O)N([C@H](C)CO)C[C@@H]2C)cc1	25.8%
C[C@@H]1CCCCO[C@@H](CN(C)C(=O)Nc2cccc3ccccc23)[C@@H](C)CN([C@H](C)CO)C(=O)c2cc(NS(=O)(=O)c3ccc(Cl)cc3)ccc2O1	9.86% [at 21 µM]
C[C@H](CO)N1C[C@H](C)[C@@H](CN(C)CC2CCCC2)Oc2ncc(C#Cc3ccncc3)cc2C1=O	31.5% [at 18 µM]
C[C@H]1CN([C@@H](C)CO)C(=O)c2cc(C#Cc3cccc(F)c3)cnc2O[C@@H]1CN(C)C(=O)C1CCCCC1	24.4%
C[C@H](CO)N1C[C@H](C)[C@H](CN(C)C(=O)Nc2cccc3ccccc23)Oc2ncc(C#Cc3ccc(C(F)(F)F)cc3)cc2C1=O	8.24% [at 21 µM]
CC(C)CC#Cc1cnc2c(c1)C(=O)N([C@H](C)CO)C[C@@H](C)[C@H](CN(C)C(=O)Cc1ccccc1)O2	11.1%
C[C@H](CO)N1C[C@H](C)[C@H](CN(C)C(=O)Nc2ccc3c(c2)OCO3)Oc2ncc(C#Cc3ccc(F)cc3)cc2C1=O	8.89%
COc1ccc(C#Cc2cnc3c(c2)C(=O)N([C@H](C)CO)C[C@H](C)[C@H](CN(C)Cc2cccc(C(F)(F)F)c2)O3)cc1OC	20.9%
CC(C)CC#Cc1cnc2c(c1)C(=O)N([C@@H](C)CO)C[C@@H](C)[C@H](CN(C)C(=O)Cc1ccccc1)O2	-4.83%
COc1cccc(-c2cnc3c(c2)C(=O)N([C@H](C)CO)C[C@H](C)[C@H](CN(C)Cc2ccccc2)O3)c1	17.4%
Cc1cc2c(cc1C)/C(=C\C(N)=O)NC(C)(C)C2	-8.58%
COc1cc(C(N)=O)ccc1OCc1ccccc1	8.22%
CCN(CC)C(=O)CSc1nnc([C@H](CCSC)NC(=O)OC(C)(C)C)o1	-9.94%

SMILES	rescue activity (ATP increase)
O=C(NCc1ccccc1)Oc1cccc(Cl)c1	26.1%
Cc1cc(NC(=O)c2ccc(Cl)c(S(=O)(=O)N3CCOCC3)c2)no1	-10.7%
C[C@H]1CN([C@@H](C)CO)C(=O)c2cc(NS(=O)(=O)c3ccc(F)cc3)ccc2O[C@H]1CN(C)Cc1ccc(-c2ccccc2)cc1	5.05%
CN1C[C@@H]2[C@H](c3ccccc31)[C@@H](CO)N2Cc1ccccc1	21.2% [at 21 µM]
C[C@@H]1CN([C@@H](C)CO)C(=O)c2cc(NC(=O)c3ccccc3)ccc2O[C@@H](C)CCCCO[C@H]1CN(C)C(=O)CCCN(C)C	4.85%
C[C@H]1CCCCO[C@H](CN(C)C(=O)Nc2cccc3ccccc23)[C@@H](C)CN([C@@H](C)CO)C(=O)c2cc(NS(=O)(=O)c3ccc(Cl)cc3)ccc2O1	-11.2%
C[C@@H]1CN([C@H](C)CO)C(=O)c2cc(NC(=O)Nc3ccc(F)cc3)ccc2O[C@@H](C)CCCCO[C@H]1CN(C)S(=O)(=O)c1cccs1	7.63%
O=C(CN1CCN(c2ccccn2)CC1)NCCc1ccccc1	4.85%
CS(=O)(=O)N(CC(=O)NCc1ccccc1)C1CCCCC1	0.866%
CSc1cc(-c2ccc(Cl)cc2)c(C(=O)NC(C)C)s1	4.58%
COc1ccc(NC(=O)Nc2cccc3c2O[C@@H](CN(C)Cc2ccc(Oc4ccccc4)cc2)[C@@H](C)CN([C@H](C)CO)C3=O)cc1	-21% [at 21 µM]
Cc1noc(C)c1NC(=O)Nc1cccc2c1O[C@H](CN(C)Cc1ccc(-c3ccccc3)cc1)[C@@H](C)CN([C@@H](C)CO)C2=O	-5.23%
Cc1noc(C)c1NC(=O)Nc1cccc2c1O[C@@H](CN(C)Cc1ccc(-c3ccccc3)cc1)[C@H](C)CN([C@@H](C)CO)C2=O	8.68%
COc1ccc(NC(=O)Nc2cccc3c2O[C@@H](CN(C)Cc2ccc(Oc4ccccc4)cc2)[C@@H](C)CN([C@@H](C)CO)C3=O)cc1	-0.035%
C[C@@H]1CN([C@@H](C)CO)C(=O)c2cc(C#CC3CCCCC3)cnc2O[C@@H]1CN(C)C(=O)C1CCCCC1	-4.43%
CSc1nncn1/N=C/c1ccc2c(c1)OCO2	-1.45%
COc1cccc(-c2cnc3c(c2)C(=O)N([C@H](C)CO)C[C@H](C)[C@H](CN(C)C(=O)Nc2cccc4ccccc24)O3)c1	9.55%
COc1cc(C(=O)Oc2cccc(C)c2)cc(OC)c1OC	-10.8%
COc1ccc(CN2CCN(C(=O)c3cccs3)CC2)cc1Br	28.6%
O=C(c1cccs1)N1CCN(C2CCN(Cc3ccccc3)CC2)CC1	-9.46%
COc1cc(S(=O)(=O)N2CCN(C(=O)c3ccccc3F)CC2)c(OC)cc1NC(C)=O	0.236%
Cc1ccc(S(=O)(=O)N2CCCSCC2)cc1	10.4%

SMILES	rescue activity (ATP increase)
Cc1noc(N)c1C(=O)Nc1ccc(F)c(Cl)c1	1.69%
Cc1nnc(Sc2nc3c(c(=O)n(C)c(=O)n3C)n2Cc2ccccc2Cl)s1	-13.5%
O=C1CCCC2=C1C(c1cccs1)Nc1ccc3ncccc3c12 (configuration not stated)	24.9%
CCCSc1nnc(CN2CCOCC2)n1C	-4.41%
CCCNC(=O)C(=O)c1cccn1-c1ccsc1C(=O)OC	-13.7%
CCOC(=O)c1ccc(NC(=O)N2CCCCC2)cc1	-33.5%
C[C@H](CO)N1C[C@H](C)[C@H](CN(C)C(=O)Nc2ccc3c(c2)OCO3)OCCCC[C@H](C)Oc2ccc(NS(=O)(=O)c3ccc(F)cc3)cc2C1=O	36.7%
Cc1ccc(CN2CCC(C(=O)NCCC(C)C)CC2)o1	-12.4%
COc1ccc(S(=O)(=O)Nc2cccc3c2O[C@@H](CN(C)C(=O)Nc2ccc(F)cc2)[C@@H](C)CN([C@H](C)CO)C3=O)cc1	13.7%
Cc1ccc(S(=O)(=O)N(C)C[C@@H]2Oc3c(NC(=O)Nc4ccccc4)cccc3C(=O)N([C@@H](C)CO)C[C@H]2C)cc1	-16%
Cc1ccc(S(=O)(=O)N(C)C[C@H]2Oc3c(NC(=O)Nc4ccccc4)cccc3C(=O)N([C@@H](C)CO)C[C@@H]2C)cc1	14.2%
COc1ccc(S(=O)(=O)Nc2cccc3c2O[C@@H](CN(C)C(=O)Nc2ccc(F)cc2)[C@@H](C)CN([C@@H](C)CO)C3=O)cc1	8.52%
COc1ccc(S(=O)(=O)Nc2cccc3c2O[C@H](CN(C)C(=O)Nc2ccc(F)cc2)[C@@H](C)CN([C@H](C)CO)C3=O)cc1	28.7%
Cc1ccc(S(=O)(=O)N(C)C[C@H]2Oc3c(NC(=O)Nc4ccccc4)cccc3C(=O)N([C@H](C)CO)C[C@@H]2C)cc1	-0.949%
CN1C(=O)c2cc(NC(=O)c3ccc(F)c(F)c3)ccc2OC[C@H]2O[C@@H](CC(=O)Nc3ccc4c(c3)COC4)CC[C@@H]21	26% [at 10 µM]
CCSc1nc2sc3c(c2c(=O)n1-c1ccc(OC)cc1)CCN(C)C3	40.1%
COCCNC(=O)c1nn(-c2cc(OC)cc(OC)c2)c(=O)c2ccccc12	0.939%
COc1ccc(S(=O)(=O)N(CC(C)C)CC(C)C)c2cccnc12	9.83%
Cc1cccc(NC(=O)COc2ccc3oc4c(c3c2)CCCC4)n1	31.6%
CO[C@H]1CC[C@@H]2CCOc3ccc(C#N)cc3C(=O)N(C)C[C@@H](OC)[C@@H](C)C(=O)N(C)C[C@H]1O2	40.2%
C[C@@H]1CN([C@H](C)CO)C(=O)c2cc(NS(=O)(=O)c3cccs3)ccc2O[C@@H](C)CCCCO[C@@H]1CN(C)Cc1ccc(C(F)(F)F)cc1	-13.6%
O=C(CSc1nnnn1-c1cccc2c1CCCC2)N1CCCCC1	5.11%

SMILES	rescue activity (ATP increase)
Cc1ccc(NC(=O)c2cccc(OCc3c(C)noc3C)c2)cc1	-87%
COCCNC(=O)Nc1ccc2nc(-c3cccs3)c(-c3cccs3)nc2c1	-64.5%
COc1ccc(NC(=O)CSc2nccc(C)n2)cc1	8.89%
O=C(CSc1nnc(CNc2ccc(F)cc2)n1Cc1ccccc1)N1CCOCC1	-5.13%
Cc1ccc(NC(=O)CCNS(=O)(=O)c2ccc3[nH]c(=O)oc3c2)cc1F	-26.9%
C[C@@H]1CN([C@H](C)CO)C(=O)c2cc(C#CC3CCCCC3)cnc2O[C@H]1CN(C)C(=O)C1CCCCC1	-2.93%
CCOC(=O)c1cccc(NC(=O)C2CCCO2)c1 (configuration not stated)	8.93%
Cc1ccc(C2C=C(c3ccccc3OC(F)F)Nc3ncnn32)cc1 (configuration not stated)	19.5%
CNC(=O)CC(=O)Nc1ccccc1C(=O)O	13%
O=c1c2c3c(sc2nc2n1CCCS2)CCCC3	44.9%
C=CCOC(=O)c1ccc(-n2cncn2)nc1	-9.68%
CCOCCc1nnc(NC(=O)C(CC)c2ccccc2)s1 (configuration not stated)	-0.751%
CCC(C(=O)Nc1ccccc1-c1ccccc1)c1ccccc1 (configuration not stated)	1.13%
COc1ccc(S(=O)(=O)Nc2ccc3c(c2)CC(=O)N([C@H](C)CO)C[C@@H](C)[C@H](CN(C)Cc2ccccc2)O3)cc1	25.7% [at 21 µM]
Cc1ccc(S(=O)(=O)Nc2ccc3c(c2)CC(=O)N([C@@H](C)CO)C[C@@H](C)[C@H](CN(C)Cc2ccc(Oc4ccccc4)cc2)O3)cc1	22.7%
C[C@@H]1CN([C@H](C)CO)C(=O)Cc2cc(NS(=O)(=O)c3cccs3)ccc2O[C@@H]1CN(C)Cc1ccc(-c2ccccc2)cc1	40.7%
COc1ccc(CN(C)C[C@@H]2Oc3ccc(NS(=O)(=O)c4ccc(C)cc4)cc3CC(=O)N([C@H](C)CO)C[C@H]2C)cc1	16%
Cc1ccc(S(=O)(=O)Nc2ccc3c(c2)CC(=O)N([C@H](C)CO)C[C@@H](C)[C@H](CN(C)Cc2ccc(-c4ccccc4)cc2)O3)cc1	12.2%
C[C@H]1CN([C@@H](C)CO)C(=O)Cc2cc(NS(=O)(=O)c3cn(C)cn3)ccc2O[C@@H]1CN(C)Cc1ccc(-c2ccccc2)cc1	36.4%
C[C@@H]1CN([C@@H](C)CO)C(=O)Cc2cc(NS(=O)(=O)c3ccc(F)cc3)ccc2O[C@H]1CN(C)Cc1ccc(-c2ccccc2)cc1	29.3%
COc1ccc(CN(C)C[C@H]2Oc3ccc(NS(=O)(=O)c4ccccc4)cc3CC(=O)N([C@@H](C)CO)C[C@@H]2C)cc1	22.6% [at 21 µM]
